{"source": "PubChem BioAssay (Tox21)", "note": "Inconclusive results are not listed. Unmarked numbers belong to inactive results. Calls of active or inactive are those of the source. Calls come from the whole dose curve; as a rule, active = well fitted curve in the direction sought with a large enough effect in the repeat runs; inconclusive = weak or mixed curves; inactive = no such curve, though single readings can be large; an effect the other way counts as inactive or inconclusive. % is set by controls: 0 for no effect and ±100 for the full control effect."}
{"system": "not listed separately", "assay": "qHTS assay to identify small molecule antagonists of the estrogen related receptor signaling pathway with the pleiotropic PPARgamma coactivator (PGC) cell viability counter screen (AID 1224822)", "settings": "ERR/PGC reporter cell line viability counter screen; series mostly up to 46.1 µM; viability change, negative = cytotoxic: at the top concentration", "summary_of_the_method": "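PGC/ERR cells were seeded at 2,000 cells/well, rested 6 h at 37 C/5% CO2, then given compounds in DMSO by pin tool and incubated 17.5 h at 37 C. Viability came from CellTiter-Fluor fluorescence after 30 min.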"}
{"smiles": "CCOC(=O)C(C)Oc1cccc2c(=O)n(CC(=O)Nc3ccc4c(c3)OCCO4)ccc12", "note": "(stereo not given)", "viability change, negative = cytotoxic": "-6.46%"}
{"smiles": "CNCCC=C1c2ccccc2CCc2ccccc21", "viability change, negative = cytotoxic": "-20.1%"}
{"smiles": "CCCCCC[C@@H]([C@@H](C)O)n1cnc2c(N)ncnc21", "viability change, negative = cytotoxic": "5.74%"}
{"smiles": "O=c1cc(-c2ccccc2F)[nH]c2cc3c(cc12)OCO3", "viability change, negative = cytotoxic": "-18.4%"}
{"smiles": "Nc1nc(OCc2ccccc2)c2[nH]cnc2n1", "viability change, negative = cytotoxic": "5.76%"}
{"smiles": "Nc1ncnc2c1ncn2C1CCCC1", "viability change, negative = cytotoxic": "9.51%"}
{"smiles": "CN[C@H](CC(=O)O)C(=O)O", "viability change, negative = cytotoxic": "4.31%"}
{"smiles": "CC(C)Cc1ccc([C@H](C)C(=O)O)cc1", "viability change, negative = cytotoxic": "2.51%"}
{"smiles": "O=C(N[C@H](CO)[C@H](O)c1ccc([N+](=O)[O-])cc1)C(Cl)Cl", "viability change, negative = cytotoxic": "-3.33% [at 92.2 µM]"}
{"smiles": "CN1CCc2cc(NC(=O)Nc3cccnc3)ccc21", "viability change, negative = cytotoxic": "-0.586%"}
{"smiles": "N#C/C(=C\\c1ccc(O)c(O)c1)C(=O)NCCc1ccccc1", "viability change, negative = cytotoxic": "-8.36%"}
{"smiles": "C[C@H]1CC2C3CCC4=CC(=O)C=C[C@]4(C)[C@@]3(Cl)[C@@H](O)C[C@]2(C)[C@@]1(O)C(=O)CO", "note": "(stereo not given in full)", "viability change, negative = cytotoxic": "8.35%"}
{"smiles": "CC(C)[C@@H]1CC[C@@H](C)C[C@@H]1P(=O)(c1ccccc1)c1ccccc1", "viability change, negative = cytotoxic": "9.29%"}
{"smiles": "C=C1C[C@@]23CC[C@H]4[C@@](C)(CCC[C@@]4(C)C(=O)O)[C@@H]2CC[C@]1(O)C3", "viability change, negative = cytotoxic": "4.32%"}
{"smiles": "CC1=C(/C=C/C(C)=C/C=C/C(C)=C\\C(=O)O)C(C)(C)CCC1", "viability change, negative = cytotoxic": "6.01%"}
{"smiles": "Nc1ncnc2c1nc(Sc1ccc(Cl)cc1)n2[C@H]1OC2COP(=O)(O)O[C@@H]2C1O", "note": "(stereo not given in full)", "viability change, negative = cytotoxic": "5.61%"}
{"smiles": "Cc1cc(NC(=O)Nc2ccc3c(ccn3C)c2)sn1", "viability change, negative = cytotoxic": "3.81%"}
{"system": "not listed separately", "assay": "qHTS assay to identify small molecule agonists of the estrogen related receptor signaling pathway with the pleiotropic PPARgamma coactivator (PGC) (AID 1224823)", "settings": "ERR/PGC reporter cell line, luciferase agonist mode; series mostly up to 46.1 µM; activation: at the top concentration", "summary_of_the_method": "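PGC/ERR reporter cells seeded 6 h, then exposed to compounds (23 nL in DMSO) for 18 h at 37 C. One-Glo luciferase luminescence read after 30 min at room temperature.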"}
{"smiles": "CCCOC(=O)c1ccc(O)cc1", "activation": "4.57% [at 92.2 µM]"}
{"smiles": "Nc1nc(OCc2ccccc2)c2[nH]cnc2n1", "activation": "11.2%"}
{"smiles": "Nc1ncnc2c1ncn2C1CCCC1", "activation": "-2.68%"}
{"smiles": "CN[C@H](CC(=O)O)C(=O)O", "activation": "-0.612%"}
{"smiles": "CC(C)Cc1ccc([C@H](C)C(=O)O)cc1", "activation": "3.99%"}
{"smiles": "C[C@H]1CC2C3CCC4=CC(=O)C=C[C@]4(C)[C@@]3(Cl)[C@@H](O)C[C@]2(C)[C@@]1(O)C(=O)CO", "note": "(stereo not given in full)", "activation": "3.34%"}
{"smiles": "CC(C)[C@@H]1CC[C@@H](C)C[C@@H]1P(=O)(c1ccccc1)c1ccccc1", "activation": "-4.39%"}
{"smiles": "C=C1C[C@@]23CC[C@H]4[C@@](C)(CCC[C@@]4(C)C(=O)O)[C@@H]2CC[C@]1(O)C3", "activation": "1.57%"}
{"system": "not listed separately", "assay": "qHTS assay to identify small molecule antagonists of the estrogen related receptor (ERR) signaling pathway from Tox21 library - cell viability counter screen (AID 1224834); note: nearly all actives have a fitted effect of over 30% in size; note: potency is the fitted concentration of half-maximal effect", "settings": "ERR reporter cells viability, CellTiter-Fluor, 17.5 h; series mostly up to 92.4 µM; viability change, negative = cytotoxic: at the top concentration", "summary_of_the_method": "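ERR reporter cells were plated 6 h before compound addition, then exposed to test compounds in DMSO for 17.5 h at 37 C. Viability was read as CellTiter-Fluor fluorescence after a 30-minute incubation at 37 C.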"}
{"smiles": "O=C1CCCCCCCCCCCCCC1", "viability change, negative = cytotoxic": "0.592%"}
{"smiles": "COc1cc(/C=C/C(=O)CC(=O)/C=C/c2ccc(O)c(OC)c2)ccc1O", "Potency": "21.8 µM (active)"}
{"smiles": "Cc1ccc2nc(-c3ccc(N)cc3)sc2c1S(=O)(=O)O", "viability change, negative = cytotoxic": "0.835% [at 42.5 µM]"}
{"smiles": "c1ccc2cc3c4ccccc4c4ccccc4c3cc2c1", "viability change, negative = cytotoxic": "-2.23%"}
{"smiles": "CCCCCCCCCCCCCCCCC(C(=O)O)C(O)(CC(=O)O)C(=O)O", "note": "(stereo not given)", "viability change, negative = cytotoxic": "-8.02% [at 42.5 µM]"}
{"smiles": "NCc1cccc(C2CCN(C(=O)c3ccc(C#Cc4ccccc4F)o3)CC2)c1", "Potency": "68.6 µM (active)"}
{"smiles": "Oc1ccc(Cl)cc1C1CCCC1", "viability change, negative = cytotoxic": "-6.78%"}
{"smiles": "CCCCCCCCCCCCCCCCCCNC(=O)OC1CCN(C(=O)OC[C@H](COC(=O)N(Cc2cccc[n+]2CC)C(=O)c2ccccc2OC)OC)CC1", "Potency": "26.6 µM (active)"}
{"smiles": "O=C(CCCCCCCCc1cccnc1)N1CCC(C=C(c2ccccc2)c2ccccc2)CC1", "Potency": "54.5 µM (active)"}
{"smiles": "O=C(N[C@H](CO)[C@H](O)c1ccc([N+](=O)[O-])cc1)C(Cl)Cl", "viability change, negative = cytotoxic": "-7.53%"}
{"smiles": "CC1=C(/C=C/C(C)=C/C=C/C(C)=C\\C(=O)O)C(C)(C)CCC1", "viability change, negative = cytotoxic": "-13.9%"}
{"smiles": "C[C@H]1O[C@@H](O[C@H]2CC[C@@]3(C)[C@H](CC[C@@H]4[C@@H]3C[C@@H](O)[C@]3(C)[C@@H](C5=CC(=O)OC5)CC[C@]43O)C2)C[C@H](O)[C@@H]1O[C@H]1C[C@H](O)[C@H](O[C@H]2C[C@H](O)[C@H](O[C@@H]3O[C@H](CO)[C@@H](O)[C@H](O)[C@H]3O)[C@@H](C)O2)[C@@H](C)O1", "Potency": "0.168 µM (active)"}
{"molecular_target": "Luciferin 4-monooxygenase (Photinus pyralis) (UniProt P08659)", "sequence (P08659 whole entry, looked up)": "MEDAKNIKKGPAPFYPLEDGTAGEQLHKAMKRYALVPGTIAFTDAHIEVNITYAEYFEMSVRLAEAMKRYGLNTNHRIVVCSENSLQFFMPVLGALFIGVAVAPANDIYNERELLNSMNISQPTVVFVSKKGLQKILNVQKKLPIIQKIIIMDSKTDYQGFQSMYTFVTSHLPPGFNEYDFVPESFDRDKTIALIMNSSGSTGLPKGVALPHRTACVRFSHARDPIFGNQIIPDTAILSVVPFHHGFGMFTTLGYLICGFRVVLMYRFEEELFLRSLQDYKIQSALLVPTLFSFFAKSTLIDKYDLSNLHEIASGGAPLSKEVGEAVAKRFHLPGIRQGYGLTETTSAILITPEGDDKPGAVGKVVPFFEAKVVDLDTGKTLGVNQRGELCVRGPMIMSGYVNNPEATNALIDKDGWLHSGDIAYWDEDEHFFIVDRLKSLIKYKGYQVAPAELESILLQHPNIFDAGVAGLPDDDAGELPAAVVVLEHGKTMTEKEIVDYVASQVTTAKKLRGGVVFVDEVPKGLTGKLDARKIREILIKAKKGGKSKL", "assay": "qHTS assay to identify small molecule inhibitors of firefly luciferase (AID 1224835); note: nearly all actives have a fitted effect of over 25% in size; note: potency is the fitted concentration of half-maximal effect", "settings": "purified P. pyralis luciferase, luminescence inhibition; series mostly up to 115 µM; activity change, negative = inhibition: at the top concentration", "summary_of_the_method": "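Quantitative HTS format; KM concentrations of both substrates. Purified P. pyralis FLuc activity quantified from luminescence images.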"}
{"smiles": "Cc1ccc2nc(-c3ccc(N)cc3)sc2c1S(=O)(=O)O", "Potency": "1.39 µM (active)"}
{"smiles": "CCCOC(=O)c1ccc(O)cc1", "Potency": "89.4 µM (active)"}
{"smiles": "CCCCCCCCCCCCCCCCC(C(=O)O)C(O)(CC(=O)O)C(=O)O", "note": "(stereo not given)", "activity change, negative = inhibition": "-0.608% [at 52.9 µM]"}
{"smiles": "NCc1cccc(C2CCN(C(=O)c3ccc(C#Cc4ccccc4F)o3)CC2)c1", "activity change, negative = inhibition": "-16.6%"}
{"smiles": "C=CCc1cc(S(=O)(=O)c2ccc(O)c(CC=C)c2)ccc1O", "activity change, negative = inhibition": "-0.396%"}
{"smiles": "Oc1ccc(Cl)cc1C1CCCC1", "activity change, negative = inhibition": "-9.72%"}
{"smiles": "CCCCCCCCCCCCCCCCCCNC(=O)OC1CCN(C(=O)OC[C@H](COC(=O)N(Cc2cccc[n+]2CC)C(=O)c2ccccc2OC)OC)CC1", "activity change, negative = inhibition": "2.56% [at 52.9 µM]"}
{"smiles": "S=C1NC=NC2N=CNC12", "note": "(stereo not given)", "activity change, negative = inhibition": "-10.6%"}
{"smiles": "O=C(CCCCCCCCc1cccnc1)N1CCC(C=C(c2ccccc2)c2ccccc2)CC1", "activity change, negative = inhibition": "3.72%"}
{"smiles": "O=C(N[C@H](CO)[C@H](O)c1ccc([N+](=O)[O-])cc1)C(Cl)Cl", "activity change, negative = inhibition": "3.17%"}
{"smiles": "CC(Cc1ccc(O)c(O)c1)C(C)Cc1ccc(O)c(O)c1", "note": "(stereo not given)", "Potency": "71 µM (active)"}
{"smiles": "CC1=C(/C=C/C(C)=C/C=C/C(C)=C\\C(=O)O)C(C)(C)CCC1", "Potency": "63.5 µM (active)"}
{"smiles": "C[C@H]1O[C@@H](O[C@H]2CC[C@@]3(C)[C@H](CC[C@@H]4[C@@H]3C[C@@H](O)[C@]3(C)[C@@H](C5=CC(=O)OC5)CC[C@]43O)C2)C[C@H](O)[C@@H]1O[C@H]1C[C@H](O)[C@H](O[C@H]2C[C@H](O)[C@H](O[C@@H]3O[C@H](CO)[C@@H](O)[C@H](O)[C@H]3O)[C@@H](C)O2)[C@@H](C)O1", "activity change, negative = inhibition": "5.4% [at 52.9 µM]"}
